# In PubChem BioAssay:
# The source made the active and inactive calls. Cut-off read from the data, not from the text of the source: active = inhibition above about 33%; inactive = the rest.
# Experiment: compounds suppressing VP16-driven luciferase signal – cell-based, luminescence, high throughput, counter-screen for LRH-1 inverse agonist project (AID 651615)
# Settings: Gal4-VP16 luciferase reporter cells, at 3.6 µM, active compounds read high
row,SMILES,inhibition
1,Cc1cc(-c2nn3c(-c4ccccc4)nnc3s2)c2ccccc2n1,-31.6% (inactive)
2,O=C(CSc1nncc(=O)[nH]1)Nc1cccc([N+](=O)[O-])c1,8.83% (inactive)
3,COc1ccc(Cc2c(-c3cccc(Cl)c3)nc3cc(C)c(Br)c(C)n23)c(C)c1,-4.66% (inactive)
4,CCOc1ccc(NC(=O)CN2CCN(C3c4ccccc4-c4ccccc43)CC2)cc1,-0.77% (inactive)
5,CC(=O)N[C@@H](Cc1c[nH]c2ccccc12)C(=O)OCC(=O)Nc1ccc2c(c1)OCO2,-4.65% (inactive)
6,CCN(CC)S(=O)(=O)c1ccc(N2CCCC2)c(NC(=O)c2ccc([N+](=O)[O-])o2)c1,10.5% (inactive)
7,COc1cccc(C(=O)N/N=C2/SCC(=O)N2CCc2ccc(OC)c(OC)c2)c1,-5.38% (inactive)
8,COc1ccccc1NC(=O)CN1CCN(CC(=O)Nc2ccc3c(c2)OCO3)CC1,0.21% (inactive)
9,CCN1C(=O)c2cccc3c(S(=O)(=O)Nc4ccccc4O)ccc1c23,-88.6% (inactive)
10,O=C(CCl)NCCN1C(=O)S/C(=C\c2cccnc2)C1=O,-3.37% (inactive)
11,COc1ccc(CCNC(=O)c2ccccc2NC(=O)CN2CCN(c3ccccc3O)CC2)cc1,-22.9% (inactive)
12,CC(C)NC(=O)N1Cc2cc(C(=O)NC3CCCCC3)nc(-c3cccc(-c4cccnc4)c3)c2[C@@H]1CCO,-0.48% (inactive)
13,CCC(C)Nc1nc(-c2cccc(OC)c2O)nc2ccccc12 (centres undefined),-7% (inactive)
14,CC(CCc1ccccc1)NC(=O)COc1ccc(S(=O)(=O)N2CCOCC2)cc1[N+](=O)[O-] (centres undefined),24.5% (inactive)
